About 79,000 compounds went through this panel and 15% of them were active in at least one assay; those are over-represented in the sample as a whole. Calls of active or inactive are those of the source. No stated cut-off is given here; in the data, active means growth inhibition above about 70%; inactive means the rest. Where a SMILES comes first, the peptide text is derived from it. The star is where a group is joined. Cbz = O=C(OCc1ccccc1)*

This passage reports growth inhibition results from PubChem BioAssay (NCI).

The first assay can be described thus: NCI Yeast Anticancer Drug Screen. Data for the bub3 strain (AID 167). The settings on record: S. cerevisiae bub3 mutant strain, at 50.0 µM, hits give high values. In outline:
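Steps: expose the mutant yeast strain to compound; grow alongside vehicle-treated cultures; measure growth; express inhibition against the vehicle cultures.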
Consider `O=CC1CCCO1` (stereo not given), for which the growth inhibition is 6.45% (inactive).
`CSc1ccc(OC(=O)Nc2cc([N+](=O)[O-])ccc2F)cc1C`: the growth inhibition was 28.8% (inactive).
Regarding `O=S1(=O)CCC(Br)c2ccccc21` (stereo not given), the growth inhibition is 8.6% (inactive).
The same measure, in the same setting: the same measure for `CNC(=S)Nc1ccccc1`: -5.35% (inactive).
In the case of `N#Cc1[nH]nc2nc[nH]c(=O)c12`, the growth inhibition was 3.9% (inactive).
With `CCN(CCO)CC(O)Cn1cnc2c(N)ncnc21` (stereo not given), the growth inhibition was -17.3% (inactive).
The same measure, in the same setting: the same measure for `O=c1[nH]c2cc3ccccc3cc2c2ccccc12`: -1.7% (inactive); for `O=C(NCc1ccc(Cl)c(Cl)c1)Nc1ccccc1F`: 20.4% (inactive); for `C(=NCCSSCCN=Cc1ccccc1)c1ccccc1`: -12.1% (inactive).
With `Cc1nc(Cc2ccc(O)c(O)c2)c(C)o1`, the growth inhibition is -18% (inactive).
As for `COC(=O)C(NC(=O)C(C)NC(=O)C1CCCN1C(=O)CNC(=O)C(CO)NC(=O)C(NC(=O)OCc1ccccc1)C(C)O)C(C)O` (stereo not given) (Cbz-TSGPAT-OMe; configuration not given here), the growth inhibition is -7.8% (inactive).
The same measure, in the same setting: then `Nc1nc2ncc(CCCNc3ccc(C(=O)NC(CCC(=O)O)C(=O)O)cc3)nc2c(=O)[nH]1` (stereo not given), with 3.7% (inactive).
Turning to `CC(C)N(C=C(C#N)C#N)C(C)C`, the growth inhibition is 3.75% (inactive).
In the case of `COc1ccc(OC)c(CCCCC(N)=O)c1`, the growth inhibition was 0.5% (inactive).
Turning to `O=CC(=O)c1ccccc1O`, the growth inhibition was 37% (inactive).
Take `COc1ccc(C(CC(=O)O)c2ccc(OC)cc2OC)cc1` (stereo not given): the growth inhibition is 0.85% (inactive).
Turning to `CC(COC(=O)c1ccc(N)cc1)NC1CCCCC1` (stereo not given), the growth inhibition was -2.25% (inactive).
Consider `CC(=O)O[C@@H]1[C@H]2[C@@H](OC(=O)c3ccccc3)[C@@H](C)C[C@]2(O)[C@H](OC(C)=O)[C@@]2(C)[C@@H]3C[C@@](C)(OC(C)=O)C[C@@H](OC(C)=O)[C@@]3(OC(C)=O)C[C@@]12C`, for which the growth inhibition was -6.35% (inactive).
For `C/C(CCl)=N/NC(N)=S`, the growth inhibition was -11.9% (inactive).
Consider `Cc1cc(Br)cc(Cl)c1O`, for which the growth inhibition was -30.2% (inactive).
As for `Cc1cc2c(cc1C)NC1=C(N2)OC(c2ccc(Cl)cc2)C1=O` (stereo not given), the growth inhibition is 21.1% (inactive).
Turning to `C[N+](C)(C)CC(=O)N/N=C(/Cc1nc2ccc([N+](=O)[O-])cc2[nH]c1=O)C(=O)Nc1cc(C(F)(F)F)ccc1Cl`, the growth inhibition is -5.4% (inactive).
With `Cc1ccc(NS(=O)(=O)c2ccc(F)cc2)c(C)c1`, the growth inhibition was -0.2% (inactive).
Regarding `Cc1nsc2[nH]c(=O)n(Nc3ccc(O)cc3)c(=O)c12`, the growth inhibition was 5% (inactive).
Consider `O=S(=O)(O)Cc1cccc2ccccc12`, for which the growth inhibition is -2.65% (inactive).
The same measure, in the same setting: the same measure for `C[N+]([O-])=C(c1ccccc1)c1ccccc1`: -30.8% (inactive).
With `CCCCCCC(C)OC(=O)CCl` (stereo not given), the growth inhibition was 1.25% (inactive).
On to `CC(Oc1ccc2c(-c3ccc(Cl)cc3)cc(=O)oc2c1)C(=O)O` (stereo not given), for which the growth inhibition was -7.15% (inactive).
In the case of `CC(=O)Nc1cc2c3c(c1)CCCN3CCC2`, the growth inhibition is 27.6% (inactive).
Regarding `C/C(=N\N=Nc1ccc(N(C)C)cc1)c1ccccc1`, the growth inhibition was 29.2% (inactive).
Regarding `CS/N=C(\c1ccccc1)N(C)C`, the growth inhibition was -1.6% (inactive).
For `O=C1c2cscc2C(=O)c2c(OCc3ccccc3)ccc(OCc3ccccc3)c21`, the growth inhibition was 1.95% (inactive).
With `Oc1ccc2c(c1)OCC(O)(c1ccccc1O)C2` (stereo not given), the growth inhibition is 23.2% (inactive).
Turning to `COc1c(-c2cccs2)oc2c(CC(=O)O)cccc2c1=O`, the growth inhibition was 17.7% (inactive).
As for `CSc1nc2c(nc(N)n2C2OC(CO)C(O)C(O)C2O)c(=O)[nH]1` (stereo not given), the growth inhibition was -6.2% (inactive).
With `Clc1ccc([I+]c2ccc(Cl)cc2)cc1`, the growth inhibition was 97% (active).
As for `Cc1cc2c(cc1Cl)SC(NNC(=O)c1ccncc1)=NS2(=O)=O`, the growth inhibition is -63.4% (inactive).
Same read-out and setting: then `Cc1ccc(S(=O)(=O)C2c3nc4ccccc4cc3-c3nc4ccccc4nc32)cc1` (stereo not given), with 7.95% (inactive); and `CC1C(=O)OC(=O)C1C` (stereo not given), with -4.6% (inactive); and `COC(=O)c1ccccc1NC(=NC1CCCCCC1)NS(=O)(=O)c1ccc(C)cc1`, with 0.3% (inactive).

Another assay is described as follows: NCI Yeast Anticancer Drug Screen. Data for the mlh1 rad18 strain (AID 175). The note with it: S. cerevisiae mlh1 rad18 strain growth inhibition; at 50.0 µM; hits give high values. In a few lines: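 Cells of a genetically altered yeast strain, deficient in DNA damage repair, were treated with compound. Their growth was then compared with that of vehicle-treated cultures to give inhibition.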
On to `O=CC1CCCO1` (stereo not given), for which the growth inhibition is 22% (inactive).
Take `CSc1ccc(OC(=O)Nc2cc([N+](=O)[O-])ccc2F)cc1C`: the growth inhibition is 17.1% (inactive).
Same read-out and setting: the same measure for `O=S1(=O)CCC(Br)c2ccccc21` (stereo not given): -12.5% (inactive).
The same measure, in the same setting: the same measure for `CNC(=S)Nc1ccccc1`: 18.8% (inactive); for `N#Cc1[nH]nc2nc[nH]c(=O)c12`: 4.85% (inactive).
Same read-out and setting: then `CCN(CCO)CC(O)Cn1cnc2c(N)ncnc21` (stereo not given), with 23.4% (inactive).
As for `O=c1[nH]c2cc3ccccc3cc2c2ccccc12`, the growth inhibition is 14.2% (inactive).
Regarding `O=C(NCc1ccc(Cl)c(Cl)c1)Nc1ccccc1F`, the growth inhibition is 7.05% (inactive).
As to `C(=NCCSSCCN=Cc1ccccc1)c1ccccc1`, the growth inhibition is 21.6% (inactive).
Regarding `Cc1nc(Cc2ccc(O)c(O)c2)c(C)o1`, the growth inhibition was 8.2% (inactive).
For `COC(=O)C(NC(=O)C(C)NC(=O)C1CCCN1C(=O)CNC(=O)C(CO)NC(=O)C(NC(=O)OCc1ccccc1)C(C)O)C(C)O` (stereo not given) (Cbz-TSGPAT-OMe; configuration not given here), the growth inhibition is 10.6% (inactive).
Regarding `Nc1nc2ncc(CCCNc3ccc(C(=O)NC(CCC(=O)O)C(=O)O)cc3)nc2c(=O)[nH]1` (stereo not given), the growth inhibition is 22.1% (inactive).
Same read-out and setting: then `CC(C)N(C=C(C#N)C#N)C(C)C`, with 4.6% (inactive); and `COc1ccc(OC)c(CCCCC(N)=O)c1`, with -9.55% (inactive).
As to `O=CC(=O)c1ccccc1O`, the growth inhibition was 75.7% (active).
Still for that read-out and setting: the same measure for `COc1ccc(C(CC(=O)O)c2ccc(OC)cc2OC)cc1` (stereo not given): 6.95% (inactive); for `CC(COC(=O)c1ccc(N)cc1)NC1CCCCC1` (stereo not given): -16.6% (inactive).
For `CC(=O)O[C@@H]1[C@H]2[C@@H](OC(=O)c3ccccc3)[C@@H](C)C[C@]2(O)[C@H](OC(C)=O)[C@@]2(C)[C@@H]3C[C@@](C)(OC(C)=O)C[C@@H](OC(C)=O)[C@@]3(OC(C)=O)C[C@@]12C`, the growth inhibition was -50.5% (inactive).
Take `C/C(CCl)=N/NC(N)=S`: the growth inhibition was -12.5% (inactive).
For `Cc1cc(Br)cc(Cl)c1O`, the growth inhibition is -12.4% (inactive).
Consider `Cc1cc2c(cc1C)NC1=C(N2)OC(c2ccc(Cl)cc2)C1=O` (stereo not given), for which the growth inhibition is 44.1% (inactive).
With `C[N+](C)(C)CC(=O)N/N=C(/Cc1nc2ccc([N+](=O)[O-])cc2[nH]c1=O)C(=O)Nc1cc(C(F)(F)F)ccc1Cl`, the growth inhibition is 16.2% (inactive).
For the molecule `Cc1ccc(NS(=O)(=O)c2ccc(F)cc2)c(C)c1`, the growth inhibition was -9.15% (inactive).
On to `Cc1nsc2[nH]c(=O)n(Nc3ccc(O)cc3)c(=O)c12`, for which the growth inhibition is -4.9% (inactive).
For `O=S(=O)(O)Cc1cccc2ccccc12`, the growth inhibition is 22.6% (inactive).
As for `C[N+]([O-])=C(c1ccccc1)c1ccccc1`, the growth inhibition was -4.9% (inactive).
Still for that read-out and setting: then `CCCCCCC(C)OC(=O)CCl` (stereo not given), with 0.95% (inactive).
Consider `CC(Oc1ccc2c(-c3ccc(Cl)cc3)cc(=O)oc2c1)C(=O)O` (stereo not given), for which the growth inhibition is 32.9% (inactive).
Turning to `CC(=O)Nc1cc2c3c(c1)CCCN3CCC2`, the growth inhibition was -3.6% (inactive).
In the case of `C/C(=N\N=Nc1ccc(N(C)C)cc1)c1ccccc1`, the growth inhibition was 9.1% (inactive).
As for `CS/N=C(\c1ccccc1)N(C)C`, the growth inhibition is 3.35% (inactive).
Consider `O=C1c2cscc2C(=O)c2c(OCc3ccccc3)ccc(OCc3ccccc3)c21`, for which the growth inhibition was 7.4% (inactive).
As for `Oc1ccc2c(c1)OCC(O)(c1ccccc1O)C2` (stereo not given), the growth inhibition was 15.3% (inactive).
Turning to `COc1c(-c2cccs2)oc2c(CC(=O)O)cccc2c1=O`, the growth inhibition is -26% (inactive).
Consider `CSc1nc2c(nc(N)n2C2OC(CO)C(O)C(O)C2O)c(=O)[nH]1` (stereo not given), for which the growth inhibition was -8.9% (inactive).
Turning to `Clc1ccc([I+]c2ccc(Cl)cc2)cc1`, the growth inhibition is 97.2% (active).
For the molecule `Cc1cc2c(cc1Cl)SC(NNC(=O)c1ccncc1)=NS2(=O)=O`, the growth inhibition was -9.4% (inactive).
Turning to `Cc1ccc(S(=O)(=O)C2c3nc4ccccc4cc3-c3nc4ccccc4nc32)cc1` (stereo not given), the growth inhibition is -14.9% (inactive).
As to `CC1C(=O)OC(=O)C1C` (stereo not given), the growth inhibition was 8.8% (inactive).
In the case of `COC(=O)c1ccccc1NC(=NC1CCCCCC1)NS(=O)(=O)c1ccc(C)cc1`, the growth inhibition was -31.3% (inactive).
